These results are taken from PubChem BioAssay (NCI).

Experiment in all cases: NCI-60 one-dose screen, 48 h (100 = growth as untreated, 0 = no growth, -100 = all killed)
What all share (conditions): 10 µM unless noted

Experiment [1] concerns K-562 leukemia.
For experiment [2], the system named is MALME-3M melanoma.
The test system of experiment [3] is MDA-MB-231 breast.
Experiment [4] concerns RXF 393 renal.
The test system of experiment [5] is SF-268 CNS.
The test system of experiment [6] is SF-295 CNS.
Experiment [7] deals with SF-539 CNS.
Experiment [8] concerns UACC-257 melanoma.
The test system of experiment [9] is M14 melanoma.
In experiment [10] the test system is HCT-15 colon.
The test system of experiment [11] is HT29 colon.
Experiment [12] deals with SNB-75 CNS.
Experiment [13] concerns SNB-19 CNS.
In experiment [14] the test system is U251 CNS.
The subject of experiment [15] is PC-3 prostate.
Experiment [16] has as its system SK-MEL-5 melanoma.
Experiment [17] deals with UACC-62 melanoma.
Experiment [18] has as its system LOX IMVI melanoma.
In experiment [19] the test system is SK-MEL-28 melanoma.
For experiment [20], the system named is SK-MEL-2 melanoma.

The structures appear in SMILES notation. Compounds without any hit were thinned out: in the full panel of roughly 83,000, 20% have a hit.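 96-well plates, one dose, 48 hours. Percent growth reported; active if below 10.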 Values without a mark were called inactive. Active and inactive are the calls of the source.

On to `O=C(CSc1nnc(-c2ccc3nc(-c4ccc(Cl)cc4)[nH]c3c2)o1)Nc1ccc(C(=O)/C=C/c2ccc(Cl)cc2)cc1`, for which the growth was 81.4% in experiment [1]; 102% in experiment [2]; 90.6% in experiment [3]; 104% in [4]; 99.9% in [5]; 93% in [6]. In addition, the growth in [7] is 84.3%; in experiment [8], 107%; in experiment [9], 102%; in experiment [10], 89.8%; in experiment [11] it was 100%; in experiment [12], 90.9%. For the same compound, the growth is 99.5% in [13]; 82.2% in experiment [14]; 87.7% in experiment [15]; 93.7% in experiment [16]; 83.2% in experiment [17]; -24.2% (active) in experiment [18]. Further, the growth in experiment [19] is 106%; in [20], 111%.
Consider `COc1ccc(/C=N/NC(=O)c2[nH]c3ccc(Br)cc3c2-c2ccccc2)o1`, for which the growth is 12.1% in [1]; 51.5% in experiment [2]; -5.34% (active) in [3]; 50.9% in experiment [4]; 38.6% in experiment [5]; 16.6% in [6]. The growth in [7] is -17.4% (active); in experiment [8], 54.1%; in [9] it was -1.43% (active); in experiment [10] it was 10.7%; in [11], -26.9% (active); in experiment [12], 50.3%. Also, the growth is 30.8% in [13]; 19.5% in experiment [14]; 22.6% in experiment [15]; -29% (active) in experiment [16]; 43.7% in [17]; 63.3% in experiment [19]. Besides, in [20], the growth is -13% (active).
As for `Cc1ccccc1NC(=O)/C=C/c1ccc(OCCOc2ccc3c(C)cc(=O)oc3c2)cc1`, the growth in [1] was 88.8%; in [2], 89.7%; in experiment [3], 91.8%; in [4], 95.3%; in experiment [5], 89.2%; in [6], 104%. Further, the growth in [7] is 50.8%; in [8], 101%; in [9], 98.2%; in experiment [10] it was 74.7%; in experiment [11], 96.7%; in experiment [12], 84.1%. The growth is 86.4% in [13]; 85.8% in [14]; 95.8% in experiment [15]; 92.6% in experiment [16]; 91.6% in [17]; 88.5% in experiment [18]. For the same compound, the growth in experiment [19] was 90.9%; in [20], 103%.
Turning to `Cc1ccc(/C=C/c2nn3c(-c4ccco4)nnc3s2)cc1C`, the growth is 97.7% in experiment [1]; 104% in experiment [2]; 94.8% in experiment [3]; 112% in [4]; 108% in [5]; 97% in experiment [6]. For the same compound, the growth is 99% in experiment [7]; 99.2% in [8]; 108% in experiment [9]; 96% in experiment [10]; 109% in experiment [11]; 96.5% in experiment [12]. Moreover, the growth in experiment [13] was 94.9%; in experiment [14], 95.7%; in experiment [15], 89.9%; in [16], 103%; in [17], 94.8%; in experiment [18] it was 89.3%. For the same compound, in experiment [20], the growth was 128%.
Turning to `Nc1ncc(-c2ccc3ncnc(N4CCc5cc(F)c(Cl)cc54)c3c2)cc1CO`, the growth is 7.76% (active) in experiment [1]; -25.8% (active) in experiment [2]; 17% in experiment [3]; -26.6% (active) in [4]; 8.31% (active) in [5]; -11.5% (active) in experiment [6]. For the same compound, the growth in experiment [7] is -17.8% (active); in experiment [8] it was 9.34% (active); in experiment [9], -3.69% (active); in experiment [10], 5.51% (active); in [11] it was 12.7%; in experiment [12] it was -28.6% (active). In addition, the growth in [13] was 19.1%; in [14], 18.8%; in [15] it was 8.02% (active); in experiment [16] it was -72.4% (active); in [17], -60.5% (active); in [18], 7.2% (active). Also, the growth in experiment [20] is -63.4% (active).
Regarding `CCCC(=O)NC(c1cccnc1)c1cc(C)c2cccnc2c1O` (configuration not stated), the growth in [1] was 22.6%; in [2], 53.1%; in [3] it was 35.5%; in experiment [4], 81.9%; in experiment [5], 42.1%; in experiment [6] it was 32.3%. Moreover, the growth in experiment [7] is 23.3%; in experiment [8] it was 20.9%; in experiment [9] it was 27.5%; in [10], 24.2%; in experiment [11], 21.5%; in [12], 77.5%. Also, the growth in experiment [13] was 61.4%; in [14], 41.3%; in experiment [15] it was 56.9%; in experiment [16], 48.7%; in experiment [17], 28.4%; in [18], 40.2%. Moreover, the growth in experiment [19] was 42.5%; in [20] it was 101%.
For the compound `O=C(CSc1nc2sc3c(c2c(=O)n1-c1ccc(Cl)cc1)CCCC3)N/N=C/c1ccc(F)cc1`, the growth in experiment [1] was 45.4%; in [2], 100%; in experiment [3] it was 86.2%; in [4], 118%; in [5] it was 102%; in [6], 106%. For the same compound, the growth is 102% in [7]; 109% in experiment [8]; 90.5% in [9]; 73.9% in experiment [10]; 60.6% in experiment [11]; 107% in experiment [12]. The growth was 101% in experiment [13]; 67.1% in [14]; 87.1% in experiment [15]; 103% in [16]; 97% in experiment [17]; 95.9% in experiment [18]. Besides, the growth in experiment [19] was 108%; in [20], 136%.
